Most compounds without a hit are left out; they make up all but 2.4% or so of the library.
TMEM16A act: TMEM16A chloride channel activators or potentiators, primary screen, cell-based, HTS; Anoctamin-1 (Mus musculus), Q8BHY3; HEK293 TMEM16A/YFP-H148Q/I152L, iodide quench fluorescence; hits give low values; B-score at 10 µM; 340,000 tested, 0.3% active; AID 623877, 2012;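 active = fluorescence-ratio B-score plate-corrected deviation score at least 3 library SD below zero, with starting fluorescence score within 5 deviations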;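 note: channel opened by trigger with iodide after compound preincubation; score built on the fluorescence ratio of max minus min over baseline; more negative score means more quench and so TMEM16A activation or potentiation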
HTR2A ag: mouse Htr2a agonists via beta-arrestin recruitment, primary screen, cell-based, luminescence. 5-hydroxytryptamine receptor 2A (Mus musculus), P35363. CHO-K1 mHTR2A beta-arrestin complementation; percent of 30 µM serotonin response. activation, % at 7.6 µM. 360,000 tested, 0.66% active. AID 624169, 2012;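 active = activation above a run cutoff, the mean activation of all tested compounds plus 3 SD, cut at about 14% in these data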;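 note: 0% = plate median of compound wells and 100% = 30 µM serotonin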
NOD2-RIPK2 inh: NOD2-RIPK2 binding disruptors in cells, primary screen, fluorescence, CHO cells, BLA complementation | Receptor-interacting serine/threonine-protein kinase 2 (Homo sapiens), O43353 | CCF4 ratio | inhibition, % at 4.98 µM | 360,000 tested, 0.38% active; in the data active = inhibition above about 21%;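 note: 0% = vehicle only and 100% = reference blocker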
TLR9-MyD88 block: inhibitors of TLR9-MyD88 association in cells, primary screen, cell-based, CHO, BLA complementation, fluorescence | 340,000 tested, 0.21% active | Toll-like receptor 9 (Homo sapiens) + Myeloid differentiation primary response protein … | inhibition, % at 4.98 µM | CCF4 FRET ratio;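 active = inhibition above the mean over all tested compounds plus 3 SD, cut at about 21% in these data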;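 note: 0% = DMSO only wells and 100% = clavulanate BLA inhibitor control wells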
TLR4-MyD88 BLA: inhibitors of TLR4-MyD88 association in cells, primary screen, cell-based, HeLa CL3-4, BLA complementation, FRET ratio; AID 861, 2007; inhibition, % at 8.4 µM; 200,000 tested, 0.18% active; HeLa CL3-4 TLR4/MyD88 BLA complementation; in the data active = inhibition above about 25%;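 note: 0% = vehicle and 100% = reference inhibitor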
TMEM16A inh: TMEM16A chloride channel inhibitors, primary screen, cell-based, HTS; normalized B-score (activity score, 25-100; higher = stronger inhibition) at 10 µM; HEK293 TMEM16A/YFP iodide influx fluorescence, ionomycin; AID 588511, 2011; 310,000 tested, 1.2% active;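 active = ratio plate-corrected score three or more library SD toward inhibition, starting fluorescence score within five deviations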;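 note: score derived from kinetic fluorescence span divided by baseline fluorescence per well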
TMEM16A reconf: TMEM16A chloride channel inhibitors, confirmation, cell-based, re-confirmation. inhibition, % at 10 µM. shares compounds with TMEM16A inh. HEK293 TMEM16A/YFP-H148Q, iodide quench fluorescence; ionomycin added to raise cell calcium. 2,300 tested, 39% active;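 active = mean duplicate percent inhibition, scaled so buffer wells are 0 and the reference blocker 100, over three buffer SD above buffer mean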
HEK293 Ca mobil: calcium mobilization in TMEM16A/YFP HEK293 cells, confirmation, counter-screen for TMEM16A inhibitor project; 2,300 tested, 2% active; shares compounds with TMEM16A inh; Fluo4 calcium mobilization; calcium response (% of ionomycin), % at 10 µM;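 active = duplicate-averaged calcium signal over 20% of the ionomycin maximum, relative to buffer baseline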;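 note: each well's signal is peak minus trough fluorescence divided by its pre-addition baseline; 0% = buffer wells and 100% = ionomycin wells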
YFP-HEK293 quench: iodide YFP quench changes in parental YFP-HEK293, counter-screen for TMEM16A inhibitor project, cell-based. 2,300 tested, under 10 active. AID 652233, 2013. shares compounds with TMEM16A inh. ionomycin. YFP ratio F(max-min)/F0 at 10 µM;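 active = yellow fluorescent protein signal ratio exceeding the buffer control mean by over 5 SD of those controls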;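 note: ratio is mean of duplicate wells from kinetic YFP trace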
ClC-1 rat inh: ClC-1 chloride channel inhibition, selectivity assay for TMEM16A inhibitor project, cell-based, voltage-dependent ClC-1. shares compounds with TMEM16A inh. CHO ClC-1-YFP, iodide influx fluorescence quench; iodide control reads 0, buffer control 100. ratio percent, % at 10 µM. 2,300 tested, under 10 active. AID 652236, 2013;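 active = duplicate-mean ratio percent above the mean of iodide-only control wells, which defines zero, plus 5 of their SD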;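 note: higher percent means stronger block of ClC-1 iodide influx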
Target sequence (P35524 whole entry, looked up): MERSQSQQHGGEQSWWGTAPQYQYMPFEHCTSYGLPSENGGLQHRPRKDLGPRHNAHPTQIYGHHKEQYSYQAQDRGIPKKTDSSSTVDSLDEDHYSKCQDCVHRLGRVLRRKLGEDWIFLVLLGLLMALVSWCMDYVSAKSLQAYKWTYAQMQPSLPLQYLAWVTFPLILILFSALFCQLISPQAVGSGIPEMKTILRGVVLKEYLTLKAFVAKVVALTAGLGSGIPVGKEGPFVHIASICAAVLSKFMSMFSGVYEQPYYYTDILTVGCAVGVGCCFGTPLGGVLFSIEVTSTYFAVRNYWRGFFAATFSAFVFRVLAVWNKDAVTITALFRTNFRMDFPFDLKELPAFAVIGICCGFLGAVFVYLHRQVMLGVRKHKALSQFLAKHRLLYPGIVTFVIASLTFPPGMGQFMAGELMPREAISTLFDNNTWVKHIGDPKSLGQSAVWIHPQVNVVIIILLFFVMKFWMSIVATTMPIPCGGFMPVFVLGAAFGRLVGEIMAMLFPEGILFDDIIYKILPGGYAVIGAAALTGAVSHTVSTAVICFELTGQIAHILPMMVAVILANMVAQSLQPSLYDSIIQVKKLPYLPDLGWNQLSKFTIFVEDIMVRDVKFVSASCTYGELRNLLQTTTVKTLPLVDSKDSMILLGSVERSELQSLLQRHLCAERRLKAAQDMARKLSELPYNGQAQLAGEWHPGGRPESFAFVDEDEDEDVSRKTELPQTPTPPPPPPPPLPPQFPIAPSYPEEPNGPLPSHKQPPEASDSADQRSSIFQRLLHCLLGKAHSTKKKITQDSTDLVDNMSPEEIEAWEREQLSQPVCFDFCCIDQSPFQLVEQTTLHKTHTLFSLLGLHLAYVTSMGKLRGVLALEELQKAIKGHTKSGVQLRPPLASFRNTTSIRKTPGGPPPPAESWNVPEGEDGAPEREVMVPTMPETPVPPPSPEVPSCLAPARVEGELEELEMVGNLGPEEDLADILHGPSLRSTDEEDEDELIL
Starred values were filed as active, the others as inactive; i = inactive; / = no result given.

SMILES | TMEM16A act | HTR2A ag | NOD2-RIPK2 inh | TLR9-MyD88 block | TLR4-MyD88 BLA | TMEM16A inh | TMEM16A reconf | HEK293 Ca mobil | YFP-HEK293 quench | ClC-1 rat inh
Cn1nc(C(=O)NC2CCCCC2)c2c1-c1ccccc1SC2 | i | 4 | 0 | 0 | / | i | / | / | / | /
Cc1ccc(NC(=O)C(=O)c2ccc(C)cc2)cc1 | i | -11 | -4 | -11 | / | i | / | / | / | /
O=C(c1ccccc1)c1ccc2cc(O)ccc2c1 | i | -6 | 4 | -21 | / | 25* | i | i | -1.1 | -2
CC1CC(C)CN(CCCNC(=O)c2ccc3nc(N4CCCCC4)sc3c2)C1 (configuration not stated) | i | -4 | 1 | -2 | / | 100* | i | i | -1.1 | -20
CC1(C(=O)Nc2ccc3nc[nH]c3c2)CCN1C(=O)C1(c2ccccc2)CC1 (configuration not stated) | / | -1 | -3 | / | / | / | / | / | / | /
O=S(=O)(NCCSCc1c(Cl)cccc1Cl)c1ccc2c(c1)OCCO2 | i | -6 | 3 | -13 | 10 | 25* | i | i | -1.1 | -10
Cc1[nH]n(-c2ccc(Br)cc2)c(=O)c1/C=N/NC(=O)c1ccccc1 | i | 2 | 2 | 5 | / | 100* | 21%* | i | -0.78 | -18
Cc1cc(C)c2nc(SC(C)C#N)cc(C)c2c1 (configuration not stated) | i | 4 | -4 | 9 | -1 | 100* | i | i | -1.1 | 0
CCOC(=O)N1CCC(N2C(=O)c3ccc(C(=O)NCc4ccc(F)cc4)cc3C2=O)CC1 | i | -5 | 0 | 6 | -1 | i | / | / | / | /
COc1cc(C(=S)N2CCOCC2)ccc1OC(=O)c1ccc(Br)cc1 | i | -2 | -4 | 0 | / | i | / | / | / | /
O=C(Nc1ccc(S(=O)(=O)N2CCOCC2)cc1)c1ccc(S(=O)(=O)N2CCOCC2)cc1 | i | 8 | 7 | 5 | / | i | / | / | / | /
O=C(CSc1nnc(CNc2ccc(F)cc2)n1Cc1ccco1)N1CCCC1 | i | 3 | -7 | -1 | 3 | 25* | i | i | -1.2 | -6
CCOC(=O)C1=C[C@@H](CC)N(S(=O)(=O)c2ccccc2)[C@H]1c1ccccc1 | / | -5 | -11 | / | / | / | / | / | / | /
CC(C)Cn1c(N)c(C(=O)COC(=O)CCc2nc3ccccc3s2)c(=O)n(C)c1=O | i | 7 | 2 | -2 | -9 | 100* | 21%* | i | -0.8 | -18
CC(C)Cc1nc(N2CCN(C(=O)c3ccco3)CC2)c(C#N)c2c1CCC2 | i | 1 | 13 | 2 | 2 | 25* | i | i | -1.3 | -16
N#Cc1cc(-c2cccc(Cl)c2)c[nH]c1=O | i | -3 | 4 | -5 | -1 | i | / | / | / | /
C/C=C/C(=O)OCC(=O)NC(=O)NC(C)C | i | 6 | 7 | -9 | 0 | i | / | / | / | /
Cc1ccc2c(c1)cc(CN(Cc1ccco1)C(=O)N1CCOCC1)c1nnnn12 | i | 1 | 4 | 1 | -5 | i | / | / | / | /
COC(=O)c1cc(=O)n(Cc2cccs2)c(=NCc2cccs2)s1 | i | 1 | 2 | 6 | 2 | 25* | i | i | -1 | -9
CC(=O)c1ccc(NC(=O)C(C)Sc2n[nH]c(-c3cccnc3)n2)cc1 (configuration not stated) | i | 1 | 7 | 5 | / | i | / | / | / | /
O=S(=O)(NCC(c1cccs1)N1CCc2ccccc2C1)c1ccccc1 (configuration not stated) | i | -5 | -1 | -8 | / | i | 35%* | i | -1.1 | -4
CCOC(=O)c1ccc(NC(=S)N2CCSC2c2ccc(OC)cc2)cc1 (configuration not stated) | i | -2 | 8 | 0 | -11 | i | / | / | / | /
Cc1nc2ccccn2c1-c1csc(NCc2ccco2)n1 | i | -2 | -10 | -2 | 10 | 25* | i | i | -0.96 | -8
Fc1ccc(NC(=S)N2CCCN(c3ccc(C(F)(F)F)cn3)CC2)c(F)c1 | i | 2 | 0 | -5 | / | i | / | / | / | /
Clc1cccc(Cl)c1Cn1nnc(N2CCCC2)n1 | i | 2 | 2 | -2 | / | i | / | / | / | /
SMILES | TMEM16A act | HTR2A ag | NOD2-RIPK2 inh | TLR9-MyD88 block | TLR4-MyD88 BLA | TMEM16A inh | TMEM16A reconf | HEK293 Ca mobil | YFP-HEK293 quench | ClC-1 rat inh
COc1ccc(CCNC(=O)CCN2C(=O)C(C)Oc3ccc(C)cc32)cc1OC (configuration not stated) | i | 3 | -6 | -11 | -5 | 100* | i | i | -1.2 | -10
Cc1cc(C(=O)OCC(=O)Nc2ccc(F)cc2F)c(C)o1 | i | 0 | -1 | 5 | 3 | 100* | i | i | -0.87 | -16
CCOC(=O)c1sc(NC(=O)c2cccc(S(=O)(=O)N3CCc4ccccc43)c2)c(C#N)c1C | i | 0 | 3 | 4 | / | 25* | 26%* | i | -0.89 | -5
CC(=O)Nc1ccc(Cl)c(-c2nc3ncccc3o2)c1 | i | -6 | 3 | 7 | / | i | / | / | / | /
O=C(CCc1ccccc1)NNC(=S)NC(=O)c1ccc(Cl)cc1 | / | / | / | / | 15 | 100* | 25%* | 65%* | -0.89 | -19
O=C(Nc1cccc(F)c1)N(Cc1ccc(Cl)cc1)CC(O)C(F)(F)F (configuration not stated) | i | 5 | -2 | -1 | -2 | 100* | 78%* | i | -0.89 | -19
COc1ccc(S(=O)(=O)n2c([N+](=O)[O-])cnc2C)cc1OC | i | 8 | -2 | 7 | / | i | / | / | / | /
CC(=O)Nc1ccc(S(=O)(=O)N2CCC(C(=O)O)(c3ccccc3)CC2)cc1 | i | -1 | -12 | 3 | / | i | / | / | / | /

Compound activity: PubChem BioAssay, several laboratories
